Consider 53 compounds from PubChem BioAssay AID602289 (National Center for Advancing Translational Sciences (NCATS), 2012).

Among all 2,400 compounds or so, about 40 (2%) were called active. Another 1% or so got no clear call; they are omitted.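 The calls were made as follows: active = inhibition at or above 60%; inconclusive = inhibition from 0% up to below 60%; inactive = no inhibition observed.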 What follows is part of a selection rich in actives, with near analogues and random picks from the rest.

The experiment in a line: qHTS Assay for Small Molecule Inhibitors of Mitochondrial Division or Activators of Mitochondrial Fusion: Hit Validation in Malachite Green Assay.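 As to inhibition: plate controls were DMSO wells with GTPase for no effect and protein-free buffer wells for full effect.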 The settings on record: purified GTPase, malachite green phosphate release, A650; active compounds read high. An excerpt: The budding yeast S. cerevisiae is a powerful system to study mitochondrial fusion. Unlike other organisms, yeast cells without functional mitochondrial DNA (mtDNA) can be propagated and studied as long as they maintain a mitochondrial compartment and are provided with a fermentable carbon source. When mitochondrial fusion is blocked in yeast, mitochondrial tubules rapidly fragment and division continues unopposed. Under conditions where fusion is compromised in mammalian cells, nearly identical changes in mitochondrial structure have been observed. Thus, these findings indicate that steady state mitochondrial structure in cells is a characteristic and specific indicator of fusion activity. Mounting evidence has pointed to a connection between mitochondrial dynamics and apoptosis in mammalian cells. These studies indicate that in mammalian cells mitochondrial dynamics are more integrated into cellular processes than in yeast cells and have evolved not only to distribute the organelle but also to aid in the regulation of cellular homeostasis. Mitochondrial fusion proteins attenuate apoptosis by inhibiting the release of cytochrome c from mitochondria, in part by controlling cristae structures. Thus, small molecules that inhibit mitochondrial fusion may promote apoptosis and potentially act as novel chemotherapeutics and stimulation of apoptosis has become an attractive target of anti-cancer therapies. To identify inhibitors of mitochondrial division, we exploit the growth phenotypes of mitochondrial fusion-defective mutants. The temperature sensitive fusion alleles, such as fzo1-1 and mgm1-5, cause mitochondrial membranes to fragment in cells under non-permissive conditions and cells lose mtDNA, and are unable to grow in the presence of non-fermentable carbon source glycerol. Inhibiting mitochondrial division rescues growth. The hits were tested by the assay provider in a malachite green assay. NIH Chemical Genomics Center [NCGC] NIH Molecular Libraries Probe Production Centers Network [MLPCN] MLPCN Grant: MH081279 Assay Submitter (PI): Jodi M. Nunnari
Malachite Green Reagent Malachite Green carbinol base- Aldrich 229105 Ammonium molybdate - Sigma A7302 For 100 mL Malachite Green reagent in 1N HCl 16 mL conc. HCL + 32 mL H20 = 48 mL 4N HCl 34 mg malachite green base into 40 mL 1N HCl (10 mL 4N HCl + 30 mL H20) 1 g ammonium molybdate in 15 mL 4N HCl Mix Solutions together. Bring up to […] with H2O. Filter using a 0.2 um tissue culture filter unit (has plastic bottle attached) store at 4 masculine C. (Avoid Glassware/Plastics washed in detergent. Mix solutions in 50 mL conical vials.) For 20 uL reaction volume 1.0 uL Test Drug or DMSO: Added first to each well […]: 25 mM Hepes/Pipes pH 7.0 (H/P) 2.0 uL: 50 mM MgCl2 (final 5mM) 2.32 uL: 1 M NaCl (with contributing protein salt, Final = 150mM) 13.4 uL per reaction. Can be mixed in larger volume (Mini Master Mix) 1.6 uL: Protein 7.5 uM or Protein Freezing Buffer. (Final = 0.6uM) After Protein Added to mini Master Mix, 15ul Total Master Mix added to each well with drug. 4 uL: 500 uM GTP (Final = 100uM), Dilute with 25 mM H/P, store on ice. 20 uL Total Volume Make Master Mix: (Calculate desired reactions and add a few for multi-channel pipetting volume). Multiply the number of desired reactions by 13.4 uL for total Mini Master volume. Multiply the number of desired reactions by 1.6 uL for total Protein volume. Mix, and keep on ice until added to wells. Add 15 uL of Master Mix to each reaction well, incubate with drug for 10 min. For Positive (No Drug) controls add 15 uL Master Mix to wells with only 1 uL DMSO. Make PFB (Protein Freezing Buffer) (no Protein) Master Mix. Multiply the number of desired reactions by 13.4 uL for total Mini Master volume. Multiply the number of desired reactions by 1.6 uL for total PFB volume. Mix, and keep on ice until added to wells Add 10 uL of PFBMaster Mix to each Phosphate Standards well, and 15 uL to each negative control well with DMSO. […]
(In general: In qHTS, concentration-response curves come from the screen itself.)
One may read the inhibition as the change of the read-out against control, counted positive when it falls. On to `O=C(Nc1ccc(Cl)cc1C(=O)Nc1ccccn1)c1ccco1`, for which the inhibition result was “inactive”. The same measure for `O=C(Nc1cccc(-c2nnc(-c3ccccc3)o2)c1)c1ccc(Br)o1`: “inactive”. `c1ccc(NCc2nc3ccccc3n2CCOc2ccccc2)cc1`: the inhibition result was “inactive”. With `COc1cc2c(c(OC)c1OC)-c1c(cc3c(c1O)OCO3)C[C@@H](C)[C@@H](C)C2`, the inhibition result is “inactive”. The same measure for `C/C(N)=C(/C#N)C(=O)COC(=O)C(c1ccccc1)c1ccccc1`: “inactive”; for `Cc1c(C(=O)O)cccc1-c1ccc(/C=N/Nc2ccc(Br)cc2)o1`: “inactive”.

As for `O=c1c2ccccc2sn1-c1cc(S(=O)(=O)N2CCOCC2)ccc1N1CCCC1`, the inhibition is 103% (active). For `N#Cc1c(NC(=O)c2ccc(Cn3cc(Br)cn3)o2)sc2c1CCCCCC2` the value was 97.3% (active); for `CC1CCc2[nH]c3ccc(C(=O)N4CCCC(C(F)(F)F)C4)cc3c2C1` (stereo not drawn), “inactive”; for `COc1ccccc1C1CC(c2ccc(Br)cc2)=NN1C(=O)c1cccnc1` (stereo not drawn), “inactive”.

In the case of `NC(=O)c1cc(Cc2ccccc2)sc1NC(=O)c1ccco1`, the inhibition is 102% (active). For `CCOC(=O)c1ccc(NC(=S)N2CCSC2c2ccc(Cl)cc2)cc1` (stereo not drawn) the value was “inactive”. The same measure for `COc1cccc(C(Nc2ccccn2)c2c(NC(=O)c3ccco3)sc(C)c2C)c1` (stereo not drawn): “inactive”; for `CC(/C=N/NC(=O)CSc1nnc(SCc2ccccc2)s1)=C\c1ccco1`: “inactive”; for `CCC(C)c1ccc(N(CC(=O)NC(C)(C)C)C(=O)CNC(=O)c2cccs2)cc1` (stereo not drawn): “inactive”. For `O=C(/C=C/c1ccc(Cl)cc1)N(c1ccccn1)C1CCCCC1` the value was “inactive”; for `O=C(CN1CCN(c2ccccn2)CC1)Nc1ccccc1`, “inactive”; for `CCN(CC(=O)Nc1cc(S(=O)(=O)N2CCCCC2)ccc1Cl)Cc1ccccc1`, “inactive”. In the case of `Cc1cc(Cl)cc(Cl)c1OCCOc1cccc2cccnc12`, the inhibition result is “inactive”. Turning to `C[C@@]12C(=O)N(Cc3ccccc3)CC(=O)N1[C@H]1c3cc(Cl)ccc3OC[C@@H]1[C@@H]2c1ccccc1`, the inhibition result is “inactive”.

Consider `CC(C)c1nnc(NC(=O)C2c3ccccc3Oc3ccccc32)s1`, for which the inhibition is 93.8% (active).

In the case of `O=C1/C(=C\c2ccc(O)c(O)c2)SC(=S)N1Cc1ccccc1`, the inhibition was 94.2% (active).

In the case of `COc1ccc2ccccc2c1C(=O)/C=C\c1ccoc1`, the inhibition entry was “inactive”. The same measure for `Cc1cc(=O)oc2c(C(=O)/C=C\c3cccs3)c(O)ccc12`: “inactive”; for `O=C(c1cn(-c2ccccc2)nc1-c1cccs1)N1CCN(c2ccccn2)CC1`: “inactive”. `COc1cc2c(cc1NC(=O)CSc1nc3ccccc3[nH]1)oc1ccccc12`: the inhibition entry was “inactive”. The same measure for `CCCCC(c1nnnn1CC1CCCO1)N1CCN(c2nc3ccccc3s2)CC1` (stereo not drawn): “inactive”; for `CC1=C(C(=O)OCc2ccccc2)C(/C=C/c2ccccc2)N2C(=O)CCSC2=N1` (stereo not drawn): “inactive”.

As to `CNc1ccc(Br)cc(C(=O)/C=C/c2ccc(OC)cc2OC)c1=O`, the inhibition was 90.1% (active). The same measure for `CCN(Cc1ccccc1)C(=O)c1oc2ccc(S(=O)(=O)N3CCOCC3)cc2c1C`: “inactive”; for `COc1cc(OC)cc(-c2c(-c3cccs3)c3cc(-c4ccn[nH]4)ccc3n2C)c1`: “inactive”; for `COCc1nc2sc3c(c2c(=O)[nH]1)CCCC3`: “inactive”. Consider `COc1ccc(S(=O)(=O)N(C(=O)c2ccncc2)c2ccc3oc4c(c3c2)CCCC4)cc1`, for which the inhibition entry is “inactive”. Regarding `CCC(C)N1C(=O)S/C(=C/c2ccc(N3CCOCC3)cc2C)C1=O` (stereo not drawn), the inhibition result was “inactive”. For `Cn1c2ccccc2c2c(C(=O)N3CCN(c4ccccc4)CC3)cn(C3CCCC3)c(=O)c21` the value was “inactive”; for `O=c1c2cc(N3CCOCC3)ccc2[nH]c(=S)n1CCc1ccccc1`, “inactive”.

Regarding `CCCc1nnc(NC(=O)CCC(=O)O)s1`, the inhibition entry is “inactive”.

`COc1cccc(C(=O)NC2CCN(C(=O)N3c4ccccc4Sc4ccccc43)CC2)c1`: the inhibition entry was “inactive”. The same measure for `CN(CCOc1ccccc1)CC(=O)Nc1ccc([N+](=O)[O-])cc1Cl`: “inactive”. The same measure for `CC1=C(C(=O)OCc2ccccc2)C(/C=C/c2ccccc2)NC(=S)N1` (stereo not drawn): “inactive”; for `CCOC(=O)c1c(C)[nH]c(C)c1C(=O)COC(=O)/C=C/c1ccc(Cl)cc1`: “inactive”; for `O=C(Nc1nnc(-c2ccccc2)o1)c1cc(-c2cccs2)nc2ccccc12`: “inactive”. The same measure for `COc1ccc(OC)c(/C=C2\SC(N3CCCC(C)C3)=NC2=O)c1` (stereo not drawn): 66.7% (active); for `Cc1sc(NC(=O)c2ccco2)nc1-c1ccccc1`: “inactive”. Turning to `O=C(COc1ccccc1-c1ccccc1)NCc1cccc(Cl)c1`, the inhibition result was “inactive”. For the compound `O=C(/C=C/c1ccccc1Cl)c1ccccc(=O)c1O`, the inhibition is 77.4% (active). The same measure for `Cc1nc(CS(=O)(=O)c2ccccc2)cc(Sc2ccc(Cl)cc2Cl)n1`: “inactive”; for `CC(=O)c1cccc(NC(=O)c2ccc(-c3ccccc3[N+](=O)[O-])o2)c1`: “inactive”. The same measure for `Cc1ccc(NCc2n[nH]c(=S)n2-c2cccc(Cl)c2)cc1`: “inactive”; for `O=[N+]([O-])c1ccccc1SN(Cc1ccccc1)c1ccccn1`: “inactive”. For `Cc1cccc(C(=O)N(Cc2nc3ccccc3c(=O)[nH]2)C2CCCCC2)c1` the value was “inactive”. For the compound `COc1cccc(-c2nnc(NC(=O)c3ccc4ncsc4c3)o2)c1`, the inhibition result is “inactive”. The same measure for `CCCCNC(=O)N1CCN(C(c2ccccc2)c2ccccc2)CC1`: “inactive”.
